Activity calls are given as the source filed them. Rule for the calls: active = hit-call score of the fitted dose curve at least 0.9, where 1 is the maximum; inactive = score below 0.9.
How the values were obtained:
[1] = read-out: Human Leukocyte Antigen - DR isotype (HLADR), HLA-DRA (gene 3122); experiment: BSK_BE3C_HLADR: BioMAP Diversity Plus: BE3C Assay for Human Leukocyte Antigen - DR isotype (HLADR) Biomarker Activity (AID 2283032); conditions: primary human bronchial epithelial cells; actives raise or lower the signal
In short: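 Human primary bronchial epithelial cells (BE3C system) exposed to compound for 24 hours; cell-surface HLA-DR measured by ELISA, fitted bidirectionally relative to DMSO. Total protein by SRB in parallel cultures tracked cytotoxicity.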

[2] = read-out: Vascular cell adhesion molecule 1 (VCAM1), VCAM1 (gene 7412); experiment: BSK_4H_VCAM1: BioMAP Diversity Plus: 4H Assay for Vascular cell adhesion molecule 1 (VCAM1) Biomarker Activity (AID 2283033); conditions: primary human endothelial cells (HUVEC); actives raise or lower the signal
In short: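 Primary human umbilical vein endothelial cells, 4H stimulation system, treated for 24 h; cell-surface VCAM-1 quantified by ELISA. Bidirectional fitting against DMSO; cytotoxicity tracked by SRB total-protein staining in parallel cultures.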

[3] = read-out: Interferon-gamma inducible Protein 10 (IP10), CXCL10 (gene 3627); experiment: BSK_BE3C_IP10: BioMAP Diversity Plus: BE3C Assay for Interferon-gamma inducible Protein 10 (IP10) Biomarker Activity (AID 2283034); conditions: primary human bronchial epithelial cells; actives raise or lower the signal
In short: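 Primary human bronchial epithelial cells, with IP-10 measured by ELISA 24 hours after chemical dosing. Bidirectional fit against DMSO; cytotoxicity checked by SRB total protein staining in parallel cultures.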

[4] = read-out: Monokine induced gamma interferon (MIG), CXCL9 (gene 4283); experiment: BSK_BE3C_MIG: BioMAP Diversity Plus: BE3C Assay for Monokine induced gamma interferon (MIG) Biomarker Activity (AID 2283035); conditions: primary human bronchial epithelial cells; actives raise or lower the signal
In short: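 ELISA read-out of MIG in human lung bronchial epithelial primary cultures, 24 h post-dosing. Bidirectional curve fit vs DMSO baseline.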

[5] = read-out: Transforming growth factor beta 1 (TGFb1), TGFB1 (gene 7040); experiment: BSK_BE3C_TGFb1: BioMAP Diversity Plus: BE3C Assay for Transforming growth factor beta 1 (TGFb1) Biomarker Activity (AID 2283036); conditions: primary human bronchial epithelial cells; actives raise or lower the signal
In short: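 Primary human bronchial epithelial cells dosed with chemical; TGF-b1 measured by ELISA 24 h after dosing. Bidirectional curve fitting against DMSO negative control; SRB total-protein staining in parallel cultures gauged cytotoxicity.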

[6] = read-out: Plasminogen activator inhibitor-1 (PAI1), SERPINE1 (gene 5054); experiment: BSK_BE3C_PAI1: BioMAP Diversity Plus: BE3C Assay for Plasminogen activator inhibitor-1 (PAI1) Biomarker Activity (AID 2283037); conditions: primary human bronchial epithelial cells; actives raise or lower the signal
In short: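 Primary human bronchial epithelial cells (BE3C system) exposed 24 h; PAI-1 quantified by ELISA. Parallel sulforhodamine B staining of total protein flags cytotoxicity. Bidirectional fit versus DMSO.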

[7] = read-out: urokinase plasminogen activator (uPA), PLAU (gene 5328); experiment: BSK_BE3C_uPA: BioMAP Diversity Plus: BE3C Assay for urokinase plasminogen activator (uPA) Biomarker Activity (AID 2283038); conditions: primary human bronchial epithelial cells; actives raise or lower the signal
In short: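 Bronchial epithelial cells (human, primary); chemical 24 h; uPA by ELISA; bidirectional fit vs DMSO. SRB (0.1%, after 10% TCA fixation, 560 nm) in parallel cultures for cytotoxicity.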

[8] = read-out: Urokinase-type plasminogen activator receptor (uPAR), PLAUR (gene 5329); experiment: BSK_BE3C_uPAR: BioMAP Diversity Plus: BE3C Assay for Urokinase-type plasminogen activator receptor (uPAR) Biomarker Activity (AID 2283039); conditions: primary human bronchial epithelial cells; actives raise or lower the signal
In short: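 Primary human bronchial epithelial cells dosed for 24 h; uPAR quantified by ELISA with bidirectional fitting against DMSO. Overt cytotoxicity assessed in parallel cultures by SRB total-protein staining (0.1% SRB, 560 nm).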

[9] = read-out: Interleukin-6 (IL6), IL6 (gene 3569); experiment: BSK_CASM3C_IL6: BioMAP Diversity Plus: CASM3C Assay for Interleukin-6 (IL6) Biomarker Activity for (AID 2283040); conditions: primary human coronary artery smooth muscle cells; actives raise or lower the signal
[10] = read-out: Tissue plasminogen activator (tPA), PLAT (gene 5327); experiment: BSK_BE3C_tPA: BioMAP Diversity Plus: BE3C Assay for Tissue plasminogen activator (tPA) Biomarker Activity (AID 2283041); conditions: primary human bronchial epithelial cells; actives raise or lower the signal
In short: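 Primary human bronchial epithelial cells in the BE3C system, exposed to compound for 24 h. tPA was quantified by ELISA; DMSO served as baseline, with gain or loss of signal fitted. Cytotoxicity checked in parallel cultures by SRB total-protein staining.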

[11] = read-out: Interleukin-8 (IL8), CXCL8 (gene 3576); experiment: BSK_CASM3C_IL8: BioMAP Diversity Plus: CASM3C Assay for Interleukin-8 (IL8) Biomarker Activity (AID 2283042); conditions: primary human coronary artery smooth muscle cells; actives raise or lower the signal;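 note: IL-8 protein level quantified by ELISA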
[12] = read-out: Human Leukocyte Antigen - DR isotype (HLADR), HLA-DRA (gene 3122); experiment: BSK_CASM3C_HLADR: BioMAP Diversity Plus: CASM3C Assay for Human Leukocyte Antigen - DR isotype (HLADR) Biomarker Activity (AID 2283043); conditions: primary human coronary artery smooth muscle cells; actives raise or lower the signal;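 note: cell-surface HLA-DR protein level quantified by ELISA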
[13] = read-out: Macrophage colony-stimulating factor (MCSF), CSF1 (gene 1435); experiment: BSK_CASM3C_MCSF: BioMAP Diversity Plus: CASM3C Assay for Macrophage colony-stimulating factor (MCSF) Biomarker Activity (AID 2283044); conditions: primary human coronary artery smooth muscle cells; actives raise or lower the signal;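 note: M-CSF protein amount quantified by ELISA after 24 h exposure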
[14] = read-out: Low-density lipoprotein receptor (LDLR), LDLR (gene 3949); experiment: BSK_CASM3C_LDLR: BioMAP Diversity Plus: CASM3C Assay for Low-density lipoprotein receptor (LDLR) Biomarker Activity (AID 2283045); conditions: primary human coronary artery smooth muscle cells; actives raise or lower the signal;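 note: LDLR protein level on the cell surface quantified by ELISA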
[15] = read-out: Monocyte Chemoattractant Protein-1 (MCP1), CCL2 (gene 6347); experiment: BSK_CASM3C_MCP1: BioMAP Diversity Plus: CASM3C Assay for Monocyte Chemoattractant Protein-1 (MCP1) Biomarker Activity (AID 2283046); conditions: primary human coronary artery smooth muscle cells; actives raise or lower the signal;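 note: MCP-1 level quantified by ELISA 24 h after dosing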
[16] = BSK_CASM3C_Proliferation: Cell Proliferation Assessment in the BioMAP Diversity Plus: CASM3C Assay (AID 2283047); conditions: primary human coronary artery smooth muscle cells;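 note: sulforhodamine B total protein stain as relative cell number at 560 nm; sub-confluent cells exposed 48 h before staining; fitted both ways against DMSO so gain or loss of cell number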
[17] = read-out: Monokine induced gamma interferon (MIG), CXCL9 (gene 4283); experiment: BSK_CASM3C_MIG: BioMAP Diversity Plus: CASM3C Assay for Monokine induced gamma interferon (MIG) Biomarker Activity (AID 2283048); conditions: primary human coronary artery smooth muscle cells; actives raise or lower the signal;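 note: MIG protein level measured by ELISA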
[18] = read-out: serum amyloid A (SAA), SAA1 (gene 6288); experiment: BSK_CASM3C_SAA: BioMAP Diversity Plus: CASM3C Assay for serum amyloid A (SAA) Biomarker Activity (AID 2283049); conditions: primary human coronary artery smooth muscle cells; actives raise or lower the signal;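 note: SAA protein level quantified by ELISA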
[19] = BSK_CASM3C_SRB: Viability Assessment in the BioMAP Diversity Plus: CASM3C Assay (AID 2283050); conditions: primary human coronary artery smooth muscle cells
[20] = read-out: Thrombomodulin, THBD (gene 7056); experiment: BSK_CASM3C_Thrombomodulin: BioMAP Diversity Plus: CASM3C Assay for Thrombomodulin Biomarker Activity (AID 2283051); conditions: primary human coronary artery smooth muscle cells; actives raise or lower the signal;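 note: thrombomodulin protein level measured by ELISA 24 h after dosing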

Measured: AC50

CCC(O)=C1C(=O)CC(C(=O)O)CC1=O (stereo unspecified)
inactive: all assays above

CCCN(CCC)c1c([N+](=O)[O-])cc(C(F)(F)F)c(N)c1[N+](=O)[O-]
active: [1] 11.6 µM | [2] 20 µM | [3] 32.6 µM | [4] 22.9 µM | [6] 36.2 µM | [16] 28.1 µM | [20] 3.97 µM
not listed: [8]
inactive: all other assays above

COCCO
inactive: all assays above

C[C@]12CC[C@@H]3c4ccc(O)cc4C[C@@H](CCCCCCCCCS(=O)CCCC(F)(F)C(F)(F)F)[C@H]3[C@@H]1CC[C@@H]2O (stereo partly specified)
active: [14] 2.73 µM
inactive: all other assays above

O=C(O)c1ccccc1
inactive: all assays above

c1ccc(Nc2ccccc2)cc1
active: [5] 3.97 µM
not listed: [4]
inactive: all other assays above

Oc1ccc(C(c2ccc(O)cc2)C(Cl)(Cl)Cl)cc1
inactive: [5] | [9] | [10] | [11] | [12] | [14] | [15] | [17] | [18]
active: [1] 26.5 µM | [2] 26 µM | [3] 29.3 µM | [6] 28.5 µM | [7] 36.6 µM | [8] 31.1 µM | [13] 9.36 µM | [16] 20 µM | [19] 20.9 µM | [20] 15.5 µM

CCCCC(CC)COC(=O)c1ccccc1C(=O)O (stereo unspecified)
active: [5] 5.04 µM | [7] 29.9 µM
not listed: [4]
inactive: all other assays above

COC(=O)c1ccccc1S(=O)(=O)NC(=O)Nc1nc(OC(F)F)cc(OC(F)F)n1
not listed: [4]
inactive: all other assays above

CCCN(CCC)C(=O)SCC
not listed: [4]
inactive: all other assays above

COC(=O)c1c(Cl)nn(C)c1S(=O)(=O)NC(=O)Nc1nc(OC)cc(OC)n1
not listed: [4]
inactive: all other assays above

CCCCC(CC)CN1C(=O)C2C3C=CC(C3)C2C1=O (stereo unspecified)
active: [1] 15.7 µM | [3] 18.2 µM | [6] 28.1 µM
not listed: [4]
inactive: all other assays above

COC(=O)c1ccccc1C(=O)O
not listed: [4]
inactive: all other assays above

CCOC(=O)[C@H](C)Oc1ccc(Oc2nc3ccc(Cl)cc3o2)cc1
active: [6] 3.97 µM
not listed: [4]
inactive: all other assays above

O=C(Nc1ccc([N+](=O)[O-])cc1Cl)c1cc(Cl)ccc1O
inactive: [5] | [6] | [10] | [13] | [14] | [15]
active: [1] 0.148 µM | [2] 0.412 µM | [3] 0.302 µM | [8] 0.148 µM | [9] 0.308 µM | [11] 2.27 µM | [12] 0.899 µM | [16] 1.03 µM | [17] 0.764 µM | [18] 1.56 µM | [19] 0.826 µM | [20] 0.643 µM

COC(=O)c1ccc(I)cc1S(=O)(=O)NC(=O)Nc1nc(C)nc(OC)n1
not listed: [4]
inactive: all other assays above

CCC(C)OC(=O)N1CCCCC1CCO (stereo unspecified)
not listed: [4]
inactive: all other assays above

CCOC(=O)c1ccc(O)cc1
not listed: [4]
inactive: all other assays above

CSC(=O)c1cccc2nnsc12
active: [20] 20 µM
not listed: [4]
inactive: all other assays above

CCN(CC)C(=O)c1cccc(C)c1
not listed: [4]
inactive: all other assays above

COC(=O)c1cccc(C)c1S(=O)(=O)NC(=O)Nc1nc(OCC(F)(F)F)nc(N(C)C)n1
not listed: [4]
inactive: all other assays above

c1ccc2[nH]c(-c3cscn3)nc2c1
not listed: [4]
inactive: all other assays above

COC(=O)CSc1cc(N=c2sc(=O)n3n2CCCC3)c(F)cc1Cl
active: [10] 0.79 µM | [13] 3.97 µM | [16] 29.6 µM
not listed: [4]
inactive: all other assays above

C#CCOC(=O)[C@@H](C)Oc1ccc(Oc2ncc(Cl)cc2F)cc1
not listed: [4]
inactive: all other assays above

COC(=O)c1ccc(CNS(C)(=O)=O)cc1S(=O)(=O)NC(=O)Nc1nc(OC)cc(OC)n1
not listed: [4]
inactive: all other assays above

CCOC(=O)C(C)Oc1ccc(Oc2cnc3cc(Cl)ccc3n2)cc1 (stereo unspecified)
not listed: [4] | [5]
inactive: all other assays above
